Test results published in PubChem BioAssay (NCI).
The panel holds about 79,000 compounds, 15% with a hit somewhere; the sample as a whole holds those more often. No stated cut-off is given here; in the data, active means growth inhibition above about 70%; inactive means the rest.

Assays:
[1] = NCI Yeast Anticancer Drug Screen. Data for the rad50 strain (AID 155);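 further: 0% = growth of vehicle-only cultures of the same strain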; settings: S. cerevisiae rad50 strain growth inhibition; at 50.0 µM; stronger effect = higher value
Outline: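 Cells are treated with compound, grown, and their growth is then scored against vehicle-only cultures of the same repair-deficient yeast strain.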

[2] = NCI Yeast Anticancer Drug Screen. Data for the mec2-1 strain (AID 157); settings: S. cerevisiae mec2-1 strain, at 50.0 µM, stronger effect = higher value
Outline: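 Vehicle-treated cultures served as reference for growth inhibition of compound-exposed mec2-1 yeast.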

[3] = NCI Yeast Anticancer Drug Screen. Data for the sgs1 mgt1 strain (AID 161);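 further: 0% = growth of cultures given vehicle only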; settings: S. cerevisiae sgs1 mgt1 strain, at 50.0 µM, stronger effect = higher value
Outline: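 Test agents were incubated with a DNA-repair-mutant yeast strain. Growth was then read and compared against vehicle-treated controls.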

[4] = NCI Yeast Anticancer Drug Screen. Data for the cln2 rad14 strain (AID 165);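 further: 0% = growth equal to vehicle treated cultures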; settings: S. cerevisiae cln2 rad14 strain, at 50.0 µM, stronger effect = higher value
Outline: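 Each compound was tested on cln2 rad14 yeast. Inhibition of growth was calculated against vehicle-exposed controls.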

[5] = NCI Yeast Anticancer Drug Screen. Data for the bub3 strain (AID 167); settings: S. cerevisiae bub3 mutant strain, at 50.0 µM, stronger effect = higher value
Outline: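 Part of a panel of yeast mutants defective in DNA damage repair or cell cycle regulation. Each strain is grown with compound, and inhibition is calculated relative to solvent-treated cultures.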

[6] = NCI Yeast Anticancer Drug Screen. Data for the mlh1 rad18 strain (AID 175); settings: S. cerevisiae mlh1 rad18 strain growth inhibition; at 50.0 µM; stronger effect = higher value
Outline: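 Vehicle-treated cultures served as the reference for growth inhibition in a yeast strain carrying DNA damage repair alterations exposed to each compound.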

Measured: growth inhibition

O=C(O)C1CCN(Cc2oc(CO)cc(=O)c2O)C1 (stereo not given)
inactive: [1] -31.6% | [2] -19.7% | [3] -19.2% | [4] -1.4% | [5] -24.4% | [6] -2.75%

CC1=NN2C(=O)C(C)SC2=NC(C)(C)C1 (stereo not given)
inactive: [1] -5.6% | [2] -17.9% | [3] -3.15% | [4] 29.2% | [5] -8.2% | [6] -16.3%

N#Cc1c(O)c(-c2ccccc2)c(=O)n2c1[nH]c1ccccc12
inactive: [1] -11.7% | [2] -9.9% | [3] -13.6% | [4] 14.9% | [5] 2.6% | [6] -12.3%

O=C(O)C1CC(Br)C(Br)CC1C(=O)Nc1cccc2ccccc12 (stereo not given)
inactive: [1] 11.8% | [2] 6.45% | [3] 2.85% | [4] -39.3% | [5] 1.3% | [6] 32.1%

C[N+](C)(C)CCOC(=O)/C=C/c1cnc[nH]1
inactive: [1] 9.7% | [2] 10.9% | [3] 37.7% | [4] 23.6% | [5] 6.4% | [6] 16.1%

COc1cc(C#N)cc(OC)c1
inactive: [1] -17.4% | [2] -16.4% | [3] -26.9% | [4] 3.6% | [5] -12.1% | [6] -5.5%

CN(C)c1ccc(C=C2c3ccccc3-c3ccccc32)cc1
inactive: [1] -10.8% | [2] -1.35% | [3] 7.75% | [4] -80.9% | [5] 0.9% | [6] 9.1%

Cc1ccc(NC(=O)CC2Sc3ccccc3NC2=O)c(C)c1 (stereo not given)
inactive: [1] -7.6% | [2] -7.35% | [3] 7.5% | [4] -4.4% | [5] -20.3% | [6] -11.8%

O=C(Nc1ccccc1O)C(O)C(O)C(O)C(O)CO (stereo not given)
inactive: [1] 35% | [2] 30.7% | [3] 38.8% | [4] 23.2% | [5] 52.1% | [6] 58.8%

CN1CC2=C(NC(=S)NC2c2ccccc2Cl)/C(=C/c2ccccc2Cl)C1 (stereo not given)
inactive: [1] 14.7% | [2] 13.2% | [3] 37.6% | [4] 10.6% | [5] 61.8% | [6] -5.15%

O=C(O)CCCCC1CCSS1 (stereo not given)
inactive: [1] 32.2% | [2] 15.8% | [3] 46% | [4] 20.1% | [5] 25.5% | [6] 20.9%

Nc1ccc(N(S(=O)(=O)c2ccccc2)S(=O)(=O)c2ccccc2)nc1
inactive: [1] 27.4% | [2] 6.3% | [3] 11.1% | [4] -4.45% | [5] 2.25% | [6] 17.7%

COC(=O)C(=O)c1c(-c2ccc(O)c(OC)c2)[nH]c2[nH]n(-c3ccccc3)c(=O)c2c1=O
inactive: [1] 24.6% | [2] -17.2% | [3] -1.75% | [4] -30.1% | [5] 14.8% | [6] 14.5%

N[C@@H](C[C@H]1CCC(=O)[C@@H]2O[C@H]12)C(=O)O
inactive: [1] -1.5% | [2] -12.8% | [3] -12.5% | [4] 0.35% | [5] 13.2% | [6] -10.9%

CCOC(=O)c1cc(C)nc2ccc(Br)cc12
inactive: [1] -3.2% | [2] 3.45% | [3] -11.2% | [4] -5.85% | [5] 4.2% | [6] -11.7%

CCCCCCCC/C=C\CCCCCCCC(=O)OCCN(CCOC(=O)CCCCCCC/C=C/CCCCCCCC)C(=O)COC(=O)CCCCCCC/C=C\CCCCCCCC
inactive: [1] -9.3% | [2] -11.8% | [3] -24.4% | [4] -7.6% | [5] -7.35% | [6] 10.7%

O=c1[nH]c2ccccc2c(N=Cc2ccccc2)c1-c1ccccc1
inactive: [1] -6.95% | [2] -20.6% | [3] -4.6% | [4] -26.8% | [5] -12.1% | [6] -0.4%

CCCc1nc2ccccc2c(=O)n1/N=C/c1ccc(Cl)cc1Cl
inactive: [1] -11.7% | [2] 0.4% | [3] 0.05% | [4] 3% | [5] -3.45% | [6] -3.4%

S=C(N/N=C/c1ccc(Cl)cc1Cl)NC1CCc2ccccc21 (stereo not given)
inactive: [1] -12.3% | [2] 20.5% | [3] -9.7% | [4] -33.8% | [5] -7.95% | [6] -9.25%

CC(=O)OCC(=O)[C@@]1(O)CC[C@H]2[C@@H]3C[C@@H](C)[C@@]4(O)CC5(CC[C@]4(C)[C@H]3[C@@H](O)C[C@@]21C)OCC(C)(C)CO5
inactive: [1] 0.35% | [2] 16.2% | [3] 27.1% | [4] 28.6% | [5] -6.2% | [6] -11.2%
